The supplement of paper PMC9446081
The whole screen tested about 39,000 compounds, of which about 220 (0.56%) showed activity. This excerpt belongs to a sample that is enriched for actives.

Test system: Escherichia coli K-12 BW25113
Test: relative growth (OD600 normalised to plate interquartile mean) (fraction); higher = less growth inhibition, active = 0.2 or less
Settings: 50 µM; LB; incubation time: overnight (16-24 h)
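Also: Wild-type cells incubated without shaking, value is the mean of two biological replicates.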

SMILES	relative growth
CO[C@@H]1[C@@H](OC(=O)c2ccc(C)[nH]2)[C@@H](O)[C@@H](Oc2ccc3c(c2C)OC(=O)[C@H](NC(=O)c2[nH]cc(CC(=O)Nc4cc5ccc(O[C@@H]6OC(C)(C)[C@H](OC)[C@@H](OC(=O)c7ccc(C)[nH]7)[C@H]6O)c(C)c5oc4=O)c2C)C3)CC1(C)C	0.0629 (active)
C[C@H]1c2cccc(O)c2C(=O)C2=C(O)[C@]3(O)C(=O)[C@@H](C(N)=O)C(=O)[C@@H](N(C)C)[C@@H]3[C@@H](O)[C@@H]21	0.0376 (active)
CC1(C)S[C@@H]2[C@H](NC(=O)[C@H](N)c3ccc(O)cc3)C(=O)N2[C@H]1C(=O)O	0.516 (inactive)
NC(=O)c1cc[n+](CC2=C(C(=O)O)N3C(=O)[C@@H](NC(=O)Cc4cccs4)[C@H]3SC2)cc1	1.04 (inactive)
CCC1OC(=O)C(C)C(OC2CC(C)(OC)C(O)C(C)O2)C(C)C(OC2OC(C)CC(N(C)C)C2O)C(C)(O)CC(C)C2NC(COCCOC)OC(C2C)C1(C)O (stereo not given)	0.433 (inactive)
CC(C)(C)[S@](=O)N1Cc2cc(C(=O)N3CCCCC3)nc(-c3cccc(-c4ccc(C#N)cc4)c3)c2[C@@H]1CCO	1 (inactive)
COCCOC(=O)N1C(=O)[C@@]2(c3cc(C#Cc4ccc(OC)cc4)ccc31)[C@H](C(=O)N1CCN(c3ncccn3)CC1)[C@H]1C(=O)O[C@H](c3ccccc3)[C@H](c3ccccc3)N1[C@@H]2c1ccccc1OCCO	1.07 (inactive)
NCC1OC(OC2C(CO)OC(OC3C(O)C(N)CC(N)C3OC3OC(CO)C(O)C(O)C3N)C2O)C(N)C(O)C1O.O=S(=O)(O)O (stereo not given)	0.915 (inactive)
COc1ccc(S(=O)(=O)N(C)C[C@@H]2OCCCC[C@@H](C)Oc3ccc(NC(=O)Nc4cccc5ccccc45)cc3C(=O)N([C@H](C)CO)C[C@@H]2C)cc1	1.03 (inactive)
O=C(O)CCC(=O)N1CC(=O)Nc2ccccc21	0.964 (inactive)
CCc1cn([C@H]2C[C@@H](O)[C@@H](CO)O2)c(=O)[nH]c1=O	0.827 (inactive)
COc1ccc(-c2c(C)oc3ccc(Cl)cc23)cc1	0.992 (inactive)
Cc1[nH]c(=O)c(C(=O)O)c2c1CCC2	0.994 (inactive)
C[C@@H]1CN([C@@H](C)CO)C(=O)c2cc(NS(=O)(=O)c3ccc(F)cc3)ccc2O[C@@H](C)CCCCO[C@H]1CN(C)Cc1ccccc1	0.979 (inactive)
O=C(C[C@H]1C[C@H]2c3cc(NC(=O)Cc4ccncc4)ccc3O[C@H]2[C@H](CO)O1)NCCN1CCCCC1	1.02 (inactive)
C[C@H](CO)N1C[C@H](C)[C@H](CN(C)C(=O)Nc2ccccc2)Oc2c(NC(=O)CCCCCC(=O)Nc3ccccc3N)cccc2C1=O	0.992 (inactive)
C[C@H](CO)N1C[C@H](C)[C@H](CN(C)C(=O)Nc2ccc(C(F)(F)F)cc2)Oc2ccc(NC(=O)CCCCCC(=O)Nc3ccccc3N)cc2C1=O	0.925 (inactive)
COc1cc(CN)cc(OC)c1OC	1 (inactive)
C[C@@H]1CN([C@H](C)CO)C(=O)CCCn2cc(nn2)CO[C@H]1CN(C)C(=O)C1CC1	1.02 (inactive)
CCCN1C[C@@H](C)[C@H](OC)CN(C)C(=O)c2ccc(NS(=O)(=O)c3cn(C)cn3)cc2OC[C@@H]1C	1 (inactive)
NC(=O)c1cc[n+](CC2=C(C(=O)[O-])N3C(=O)C(NC(=O)Cc4cccs4)C3SC2)cc1 (stereo not given)	0.634 (inactive)
O=C(C[C@H]1CC[C@@H](NC(=O)c2cccnc2)[C@H](CO)O1)NCCN1CCCCC1	1 (inactive)
Cc1nn(C)cc1NC(=O)C[C@@H]1CC[C@@H]2[C@H](COc3ccc(NC(=O)C4CCOCC4)cc3C(=O)N2C)O1	0.986 (inactive)
Cc1cc(C(=O)Nc2cccc3c2O[C@@H](CN(C)C(=O)Nc2ccc4c(c2)OCO4)[C@@H](C)CN([C@@H](C)CO)C3=O)n(C)n1	0.987 (inactive)
CN(C)C(=O)C[C@H]1C=C[C@H](NC(=O)C2CCOCC2)[C@H](CO)O1	1.01 (inactive)
COc1ccc(C#Cc2ccc3c(c2)O[C@@H](CN(C)C(C)=O)[C@@H](C)CN([C@@H](C)CO)S3(=O)=O)cc1	1.03 (inactive)
C[C@@H]1CN([C@@H](C)CO)C(=O)c2cc(-c3cccc(C(=O)N(C)C)c3)cnc2O[C@H]1CN(C)C(=O)Cc1ccccn1	0.986 (inactive)

SMILES	relative growth
Cc1ccc(S(=O)(=O)N(C)C[C@H]2Oc3cc(C#Cc4ccncc4)ccc3S(=O)(=O)N([C@@H](C)CO)C[C@H]2C)cc1	1.04 (inactive)
Cn1cc(S(=O)(=O)N2CCN(c3ccc(F)cc3)CC2)c(=O)n(C)c1=O	1.01 (inactive)
Oc1c(Cl)cc(Cl)c2cccnc12	0.111 (active)
O=[N+]([O-])c1ccc(O)c2ncccc12	0.0542 (active)
CCn1cc(C(=O)O)c(=O)c2cc(F)c(N3CCN(C(=S)Nc4cc(C(F)(F)F)ccc4Cl)CC3)cc21	0.0858 (active)
CN1CCN(c2c(F)cc3c(=O)c(C(=O)O)cn(CCF)c3c2F)CC1	0.0442 (active)
O=C1C=CC(=O)N1	0.0291 (active)
CCCNC(=O)N1CC[C@]2(CC1)CN([C@@H](CO)c1[nH]c3cc(ccc3c12)OC)C(=O)CN1CCOCC1	0.998 (inactive)
O=C(C[C@@H]1CC[C@@H](NS(=O)(=O)c2ccc(F)cc2)[C@@H](CO)O1)N1CCC(Cc2ccccc2)CC1	0.987 (inactive)
CN(C)C1C(O)=C(C(N)=O)C(=O)C2(O)C(O)=C3C(=O)c4c(O)ccc(Cl)c4C(C)(O)C3CC12.Cl (stereo not given)	0.0595 (active)
Cc1noc(C)c1NC(=O)N(C)C[C@H]1OCCCC[C@@H](C)Oc2ccc(NS(=O)(=O)c3ccccc3)cc2C(=O)N([C@@H](C)CO)C[C@H]1C	1.01 (inactive)
Nc1c2ccccc2nc2ccccc12	0.0461 (active)
C[C@@H]1CCCCO[C@@H](CN(C)S(C)(=O)=O)[C@H](C)CN([C@H](C)CO)C(=O)c2cc(NS(=O)(=O)c3ccccc3)ccc2O1	0.997 (inactive)
C[C@@H]1CN([C@H](C)CO)C(=O)Cc2cc(NC(=O)Nc3ccc(F)cc3)ccc2O[C@@H]1CN(C)Cc1ccc(Cl)c(Cl)c1	1.02 (inactive)
CC(C)(C)c1ccc(NC(=O)N[C@H]2CCCc3ccccc32)cc1	1.03 (inactive)
C[C@@H]1CN([C@H](C)CO)C(=O)c2cccc(NS(=O)(=O)c3ccc(Cl)cc3)c2O[C@H]1CN(C)C(=O)Nc1cccc2ccccc12	1.02 (inactive)
C[C@H](NC(=O)C[C@H]1C=C[C@H](NC(=O)CN2CCOCC2)[C@@H](CO)O1)c1ccccc1	0.983 (inactive)
C[C@@H]1CN([C@H](C)CO)C(=O)Cc2cc(NC(=O)CCN3CCOCC3)ccc2O[C@H]1CN(C)Cc1ccc(C(=O)O)cc1	1.03 (inactive)
COc1cccc(S(=O)(=O)Nc2ccc3c(c2)OC[C@H](C)N(C(=O)Cc2cccnc2)C[C@H](C)[C@H](OC)CN(C)C3=O)c1	0.963 (inactive)
C[C@H](CO)N1C[C@H](C)[C@@H](CN(C)Cc2ccncc2)Oc2c(NS(=O)(=O)c3ccc(F)cc3)cccc2C1=O	1 (inactive)
CO[C@H]1CN(C)C(=O)c2ccc(NS(C)(=O)=O)cc2OC[C@H](C)N(C(=O)C2CCCCC2)C[C@@H]1C	0.962 (inactive)
COc1ccc(S(=O)(=O)Nc2ccc3c(c2)CC(=O)N([C@H](C)CO)C[C@H](C)[C@H](CN(C)C(=O)Nc2c(C)noc2C)O3)cc1	1.02 (inactive)
C[C@H](CO)N1C[C@H](C)[C@H](CN(C)C(=O)Nc2ccc(F)cc2)Oc2ncc(Br)cc2C1=O	0.974 (inactive)
C[C@@H]1CN([C@H](C)CO)C(=O)c2cc(C#CCN(C)C)cnc2O[C@H]1CN(C)C(=O)CCN1CCCCC1	0.983 (inactive)
C[C@@H]1CN([C@H](C)CO)S(=O)(=O)c2ccc(-c3cccc(C#N)c3)cc2O[C@@H]1CN(C)C(=O)c1ccncc1	1 (inactive)
C[C@@H]1CCCCO[C@H](CN(C)Cc2ccc3c(c2)OCO3)[C@H](C)CN([C@@H](C)CO)C(=O)c2cc(NC(=O)NC3CCCCC3)ccc2O1	1.01 (inactive)
COc1ccc([Si](C)(C)[C@@H]2[C@@H](CC(=O)N3CCC[C@H]3CO)O[C@]3(C(=O)N(Cc4cccc(N5CCCCC5=O)c4)c4ccccc43)[C@H]2C)cc1	1.02 (inactive)

SMILES	relative growth
COc1ccc(S(=O)(=O)Nc2ccc3c(c2)C(=O)N([C@@H](C)CO)C[C@@H](C)[C@H](CN(C)Cc2ccc(C(=O)O)cc2)OCCCC[C@@H](C)O3)cc1	0.984 (inactive)
COc1ccc(NC(=O)Nc2ccc3c(c2)C(=O)N([C@@H](C)CO)C[C@H](C)[C@H](CN(C)S(C)(=O)=O)O3)cc1	0.991 (inactive)
Nc1nc(C(=CCC(=O)O)C(=O)NC2C(=O)N3C(C(=O)O)=CCSC23)cs1 (stereo not given)	0.0485 (active)
COc1ccc([Si](C)(C)[C@H]2[C@H](CCOC(=O)NCCCCCC(=O)NO)O[C@]3(C(=O)N(Cc4cccc(N5CCCCC5=O)c4)c4ccccc43)[C@@H]2C)cc1	1.02 (inactive)
C[C@@H]1CN([C@H](C)CO)C(=O)c2ccccc2-c2ccccc2CO[C@@H]1CN(C)C(=O)Nc1cccc(F)c1	1.01 (inactive)
C[C@@H]1CN([C@H](C)CO)C(=O)c2cc(NC(=O)Nc3ccc(C(F)(F)F)cc3)ccc2O[C@H]1CN(C)Cc1ccc(C(F)(F)F)cc1	1.02 (inactive)
CC1=C(C(=O)O)N2C(=O)[C@H](NC(=O)[C@@H](N)c3ccccc3)[C@H]2SC1	1.02 (inactive)
O=C1CN(N=Cc2ccc([N+](=O)[O-])o2)C(=O)N1	0.0462 (active)
C[C@H]1CCCCO[C@H](CN(C)Cc2ccccc2)[C@@H](C)CN([C@@H](C)CO)C(=O)c2cc(NC(=O)Nc3cccc4ccccc34)ccc2O1	0.996 (inactive)
CCC(=O)Nc1ccc2ccccc2c1	0.842 (inactive)
CCCN(C)C[C@@H]1OCCCC[C@@H](C)Oc2ccc(NC(=O)Nc3ccccc3)cc2C(=O)N([C@H](C)CO)C[C@@H]1C	1.01 (inactive)
C[C@H](CO)N1C[C@H](C)[C@@H](CN(C)S(=O)(=O)c2cn(C)cn2)Oc2ccc(NC(=O)Nc3ccc(F)cc3)cc2CC1=O	0.986 (inactive)
COCC#Cc1ccc2c(c1)O[C@@H](CN(C)S(=O)(=O)c1ccc(C)cc1)[C@@H](C)CN([C@H](C)CO)S2(=O)=O	1.02 (inactive)
CN(C)c1ccc(O)c2c1CC1CC3C(N(C)C)C(O)=C(C(N)=O)C(=O)C3(O)C(O)=C1C2=O.Cl (stereo not given)	0.0626 (active)
COc1ccccc1-c1ccc2c(c1)O[C@H](CN(C)C(=O)c1ccncc1)[C@@H](C)CN([C@H](C)CO)S2(=O)=O	1.01 (inactive)
CC(C)NC(=O)Nc1ccc2c(c1)C(=O)N([C@H](C)CO)C[C@@H](C)[C@H](CN(C)Cc1ccc(C(F)(F)F)cc1)OCCCC[C@@H](C)O2	1.02 (inactive)
CC[C@H](C)[C@H](N)C1=N[C@H](C(=O)N[C@@H](CC(C)C)C(=O)N[C@H](CCC(=O)O)C(=O)N[C@H](C(=O)N[C@H]2CCCCNC(=O)[C@H](CC(N)=O)NC(=O)[C@@H](CC(=O)O)NC(=O)[C@H](Cc3cnc[nH]3)NC(=O)[C@@H](Cc3ccccc3)NC(=O)[C@H]([C@@H](C)CC)NC(=O)[C@@H](CCCN)NC2=O)[C@@H](C)CC)CS1	0.909 (inactive)
C[C@H](CO)N1C[C@H](C)[C@@H](CN(C)C(=O)NC2CCCCC2)Oc2c(NC(=O)Nc3cccc4ccccc34)cccc2C1=O	0.995 (inactive)
C[C@H](CO)N1C[C@H](C)[C@@H](CN(C)Cc2ccccc2)OCCCC[C@H](C)Oc2ccc(NC(=O)CCC(F)(F)F)cc2C1=O	0.999 (inactive)
COC(=O)C[C@@H]1CC[C@@H]2[C@@H](COc3ccc(NS(=O)(=O)c4ccccc4Cl)cc3C(=O)N2C)O1	1.03 (inactive)
COc1ccc(-c2cn(CCCNC(=O)[C@H](Cc3ccccc3)NS(=O)(=O)c3ccc(C)cc3)nn2)cc1OC	1.02 (inactive)
Cc1cn([C@H]2C[C@H](F)[C@@H](CO)O2)c(=O)[nH]c1=O	0.276 (inactive)
C[C@H]1CN([C@@H](C)CO)C(=O)Cc2cc(NS(=O)(=O)c3ccccc3)ccc2O[C@@H]1CN(C)S(C)(=O)=O	0.961 (inactive)
Cc1ccc(S(=O)(=O)Nc2ccc3c(c2)C(=O)N([C@H](C)CO)C[C@H](C)[C@@H](CN(C)C(=O)C2CCCCC2)OCCCC[C@H](C)O3)cc1	0.998 (inactive)
C[C@@H]1CN([C@H](C)CO)C(=O)c2cc(NC(=O)NC3CCCCC3)ccc2O[C@@H](C)CCCCO[C@H]1CN(C)Cc1ccncc1	1.02 (inactive)
COc1ccc(CN(C)C[C@@H]2OCCCC[C@H](C)Oc3ccc(NS(=O)(=O)c4ccc(OC)cc4)cc3C(=O)N([C@H](C)CO)C[C@H]2C)cc1	0.994 (inactive)
